# Experimental data from PubChem BioAssay AID623868 (Vanderbilt High Throughput Screening Facility, 2012).
# Out of some 2,100 compounds screened, about 760 (36%) were called active. Not all results are given here. Unmarked numbers belong to inactive results.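 Rule for the calls: active = thallium-flux fluorescence traces judged by eye to show enhanced or reduced glutamate response, manual score 1 or -1, so both directions (some results past the limit were not filed as active); inactive = the rest, including fluorescent or raised-baseline compounds.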
# Assay: non-GIRK thallium flux modulation in mGlu8 cells, confirmation, counter-screen for GIRK activator project, cell-based, HEK-293 rmGlu8, no GIRK (AID 623868);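 note: extra codes mark interference with 3 for fluorescent and 4 for baseline rise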
# Settings: thallium flux fluorescence, at 10 µM, actives lie on both sides, codes: 1 enhancer, -1 blocker, 0 none, thallium stimulus containing EC20 glutamate
row,SMILES,manual score
1,CC(C)CNC(=S)NC(=O)c1ccc(Cl)cc1Cl,1 (active)
2,COC(=O)c1ccc(NC(=O)C23CC4CC(C2)CC(n2cncn2)(C4)C3)cc1,0
3,CN=C(C)C1=C(O)C(C(=O)OC)C(C)(C)CC1=O (configuration not stated),0
4,O=C(NC(=S)Nc1cc([N+](=O)[O-])ccc1Cl)c1ccccc1,0
5,Cc1ccc2cccc(NC(=S)NC(=O)c3ccnn3C)c2n1,0
6,CC(C)n1c(=S)[nH]c2ccccc2c1=O,1 (active)
7,O=C(O)CC/C(=C\c1cc([N+](=O)[O-])ccc1Cl)c1nc2ccccc2s1,-1 (active)
8,CCOC(=O)c1oc2nc(C(C)C)c3c(c2c1N)CC(C)(C)OC3,0
9,COC(=O)NC(=S)Nc1ccc(Oc2ccc(Cl)cc2Cl)c(Cl)c1,1 (active)
10,CCNC(=S)N/N=C1\C(=O)c2cccc3cccc1c23,1 (active)
11,COc1ccc(C2c3ccc4ccccc4c3Oc3ncn(CCN4CCOCC4)c(=N)c32)cc1 (configuration not stated),0
12,Cc1ccc(C(=O)N/N=C(/CC(=O)c2cccs2)C(F)(F)F)cc1,1 (active)
13,Cc1cccc(/C=c2\s/c(=C\C(=O)C(C)(C)C)[nH]c2=O)c1,0
14,CCSc1nnc(NC(=O)c2nn(C(C)C)c(=O)c3ccccc23)s1,-0.5
15,CC(C)n1c(-c2ccc(C(C)(C)C)cc2)n[nH]c1=S,1 (active)
16,CCC1CCCCN1C(=O)c1cc2cc(Br)ccc2oc1=O (configuration not stated),0
17,COC(=O)C(C)N(C(=O)c1cccc(Cl)c1)c1c(C)cccc1C (configuration not stated),-1 (active)
18,Cc1ccc(NC(=O)COn2nnc3ccc(S(=O)(=O)N(C)C)cc32)cc1F,0
19,O=C(Nc1nc(=O)c2ccccc2s1)c1ccc(F)cc1,1 (active)
20,Cn1c(SCC(=O)c2cc3ccccc3o2)nnc1-c1ccccc1,0
21,CCCCCCCCc1nc(=S)[nH][nH]1,1 (active)
22,C/C(=N\NC(=O)c1ccccc1O)c1ccc(Br)s1,1 (active)
23,C=CCNC(=S)Nc1sc2c(c1C(=O)OCC)CC(C)(CC)OC2 (configuration not stated),1 (active)

row,SMILES,manual score
1,CCOc1[nH]n(-c2ccc(Cl)cc2)c(=O)c1C=Nc1ccc(Cl)cc1,0
2,COC(=O)c1ccccc1NC(=S)NC(=O)COc1ccc(C)cc1,0
3,FC(F)(F)c1cccc(NC(=S)NCc2ccccc2)c1,0
4,CCOc1cc(/C=N/NC(=O)CNc2cccc(C)c2)ccc1OC(=O)c1ccccc1,0
5,CC(=O)Nc1ccc(NC(=O)CSc2nccn2Cc2ccccc2)cc1,0
6,CCOc1ccc(NC(=O)Cn2nnc(-c3ccccc3F)n2)cc1,0
7,O=c1c2ccccc2nc(-c2cccc(Cl)c2)n1O,1 (active)
8,CCC1CCCN1Cn1cnc2c([nH]c3ccc(OC)cc32)c1=O (configuration not stated),0
9,COC(=O)c1sccc1NC(=O)CSc1ccccc1NS(=O)(=O)c1cc(Cl)ccc1Cl,1 (active)
10,Cc1ccccc1NC1=NC(=S)N(c2ccccc2)C12CCOC(C)(C)C2 (configuration not stated),1 (active)
11,C=CCNC(=S)Nc1sc2c(c1C(=O)OCC)CC(C(C)C)OC2 (configuration not stated),1 (active)
12,O=C(NC(=S)N1CCN(c2ccc([N+](=O)[O-])cc2)CC1)c1ccc(F)cc1,1 (active)
13,Cc1ccc(-n2c(CSc3nc(C)cc(C)n3)nnc2SCC(=O)NCc2ccco2)cc1,0
14,CCOC(=O)C(C(=O)OCC)c1cc(Br)c2noc3c2c1C(=O)c1ccccc1-3,3
15,O=C(c1cc(-c2ccccc2)on1)N1CCCC1,0
16,COc1ccc(S(=O)(=O)NCCCCCC(=O)NCCCN2CCOCC2)cc1,0
17,O=C1C2C3C=CC(C3)C2C(=O)N1/N=C/c1cn(Cc2ccccc2)c2ccccc12 (configuration not stated),0
18,O=S(=O)(Nc1ccc(S(=O)(=O)Nc2cccc3ccccc23)cc1)c1ccccc1,0
19,CC1=NN(C(N)=S)C(=O)C1N=Nc1ccccc1C (configuration not stated),1 (active)
20,CCOc1ccc(-c2nnc(NC(=O)CCCOc3cccc(C)c3)o2)cc1,0
21,Cc1ccc2nc(-c3ccc(O)cc3)c(Nc3ccc4c(c3)OCCO4)n2c1,-1 (active)
22,O=C(O)C1C2C=CC3(CN(C4CCCC4)C(=O)C13)O2 (configuration not stated),0
23,CCCn1c(SC(C(=O)Nc2cc(C)ccc2OC)c2ccccc2)nc2ccccc2c1=O (configuration not stated),1 (active)

row,SMILES,manual score
1,O=C(NN=C(Cc1ccccc1)Cc1ccccc1)c1ccc(F)cc1,0
2,CCOC(=O)c1ccccc1NC(=O)CSc1nnc(Cc2cccn2C)n1-c1ccc(F)cc1,0
3,S=c1[nH]nc(CSCc2ccc(Cl)cc2Cl)n1-c1ccccc1,0
4,O=C(NC(=S)N1CCCCC1)C12CC3CC(CC(C3)C1)C2,1 (active)
5,CC(C)N(C(=O)CSc1ncnc2sc(-c3ccccc3)cc12)C(C)C,1 (active)
6,CCCCOC(=S)NC(=O)c1sc2ccccc2c1Cl,1 (active)
7,Cc1ccccc1OCC(=O)N/N=C/c1cccn1C,0
8,COC(=O)c1c(NC(=S)Nc2ccc(F)cc2[N+](=O)[O-])sc2c1CCCCC2,1 (active)
9,Cc1cccc(-n2c(O)c(/C=N/NC(=O)c3ccccc3Cl)c3ccccc3c2=O)n1,3
10,Cc1ccccc1N=Nc1c(C)[nH]n(C(N)=S)c1=O,1 (active)
11,N#CC1=C(N)SC(N)=C(C#N)C1CCc1ccccc1,0
12,Cc1nc2ccc(NS(=O)(=O)c3ccc4c(c3)OCCO4)cc2s1,0
13,CCOC(=O)c1c(CNCCN(CC)CC)n(C)c2cc(Br)c(OC)cc12,0
14,Cn1c(NC(=O)Cc2ccc(F)cc2)cc(=O)n(C)c1=O,0
15,FC(F)(F)Oc1ccc(NC(=S)NCc2ccccc2)cc1,0
16,CCN(C(=O)CN1CCN(c2ccccc2O)CC1)c1c(N)n(Cc2ccccc2)c(=O)[nH]c1=O,0
17,O=C1NC(=O)/C(=C\c2ccccc2Oc2ccc(F)c(F)c2)S1,0
18,COc1ccc(-c2nnc(NC(=O)c3ccc(F)cc3)o2)cc1,1 (active)
19,Cc1cc([N+](=O)[O-])ccc1-c1ccc(C2Nc3ccccc3C(=O)N2O)o1 (configuration not stated),1 (active)
20,Cc1cc(NC(=O)CSc2nc3ccsc3c(=O)n2NC(=O)c2ccccc2)no1,0
21,CCCC(=O)Nc1ccccc1N1CCN(C(=O)c2ccccc2)CC1,-1 (active)
22,COc1ccccc1N1CCN(Cc2cc(Br)c(O)c3ncccc23)CC1,1 (active)
23,O=C(Cc1ccccc1)Nc1nc(-c2cccs2)cs1,0

row,SMILES,manual score
1,Cc1ccc(NC(=O)CSc2nccn2C)cc1S(=O)(=O)N1CCOCC1,0
2,CCOC(=O)C1=NN(C(=O)c2ccccc2)C(O)(c2ccc(C)cc2)C1 (configuration not stated),1 (active)
3,CCN(CC)S(=O)(=O)c1cc(NC(=O)Cn2cnc3ccccc3c2=O)ccc1C,0
4,CN1CCN(S(=O)(=O)c2cccc(S(=O)(=O)c3cccc(S(=O)(=O)N4CCN(C)CC4)c3)c2)CC1,0
5,CCN(CC)CCn1c(=S)[nH]c2cc(Cl)ccc2c1=O,0.5
6,O=C(c1ccc(-c2ccccc2)cc1)N1CCN(c2ncccn2)CC1,0
7,CCCC(c1c(C)n(C)n(-c2ccccc2)c1=O)c1c(C)n(C)n(-c2ccccc2)c1=O,0
8,CCc1ccc2c(c1)C1(NN=C(c3ccc(C)cc3)S1)C(=O)N2 (configuration not stated),0
9,O=C(Nc1nnc(-c2ccccc2Cl)o1)c1nc2ccccc2s1,1 (active)
10,COc1ccc(NC(=O)Nc2ccccc2OC)cc1,0
11,COc1ccc(-c2nnc(Nc3nc4c(OC)cccc4s3)o2)cc1,1 (active)
12,Cc1cccc(NC(=O)CN(c2ccc(C(C)C)cc2)S(=O)(=O)c2c(C)nn(C)c2C)n1,0
13,CCOC(=O)c1c(NC(=S)Nc2ccccc2)sc2c1CCCCC2,1 (active)
14,CC(=O)C1=C(C)NC(SCC(=O)c2ccc(Cl)cc2Cl)=C(C#N)C1c1ccco1 (configuration not stated),-1 (active)
15,Cn1c(=O)c(NCCc2ccccc2)c2c3c(cccc31)C(=O)c1ccccc1-2,3
16,CCCc1nnc2n1N=C(c1ccc(OC)c(OC)c1)CS2,-0.5
17,CCOc1ccc2nc(/N=C/c3c(C)[nH]n(-c4ccc(C)cc4)c3=O)sc2c1,1 (active)
18,Fc1ccc(NC(=S)NCc2ccccc2Cl)cc1,0
19,COC(=O)c1ccc(CSc2nc3c(c(=O)n2-c2ccc(F)cc2)SCC3)o1,-1 (active)
20,COc1ccc(NC(=O)COC(=O)CC23CC4CC(CC(C4)C2)C3)c([N+](=O)[O-])c1,0
21,COc1cc(OC)cc(C(=O)NC(=S)NCCc2ccccc2)c1,0
22,Cc1ccc(-c2cc(-c3n[nH]c(=S)o3)c3ccccc3n2)cc1,1 (active)
23,Cc1c(N2C(=O)CS/C2=N\N=C\c2ccccc2O)c(=O)n(-c2ccccc2)n1C,0

row,SMILES,manual score
1,C/C(=N\NC(=S)NCCc1ccccc1)c1ccc(C)cc1,0
2,Oc1c(C=NCc2ccncc2)sc2ccccc12,0
3,CSc1ccccc1NC(=O)Nc1ccccc1,0
4,Cc1csc(NC(=O)C(Cc2ccccc2)n2cccc2)n1 (configuration not stated),0
5,O=C(NC(=S)N1CCN(c2ccc(C(F)(F)F)cc2[N+](=O)[O-])CC1)c1cccs1,1 (active)
6,O=C(COc1ccccc1)NC(=S)Nc1ccc2c(c1)Cc1ccccc1-2,0
7,O=C(CC(=O)c1ccccc1O)c1cccc(F)c1,1 (active)
8,O=C(NC(=S)NCCc1ccccc1)c1ccccc1,1 (active)
9,CCCCN(CCCC)c1ccc(C(=O)c2ccccc2C(=O)O)c(O)c1,-0.5
10,S=c1[nH]cnc2scc(-c3ccccc3)c12,1 (active)
11,Cc1cc2[nH]c(=O)c3ccccc3n2n1,0
12,O=C(c1ccc(CS(=O)(=O)c2ccc(Br)cc2)o1)N1CCN(c2ncccn2)CC1,0
13,O=C1c2ccccc2C(=O)N1Nc1ccccc1,0
14,CCOC(=O)c1ccccc1Nc1cn(C(C)=O)c2ccccc12,0
15,O=C(NC(=S)N1CCc2ccccc21)c1ccccc1Br,1 (active)
16,CCCCn1c(SCc2nc(N)nc(Nc3ccccc3C)n2)nc2ccccc2c1=O,0
17,Cc1ccc(C)c(Nc2c([N+](=O)[O-])cc(C(=O)N3CC(=O)Nc4ccccc43)cc2[N+](=O)[O-])c1,0
18,Cc1ccc(C)c(NC(=S)NNC(=O)c2cc3c(s2)CCC(C)C3)c1 (configuration not stated),1 (active)
19,O=C(Nc1ccc(-c2nc3ccccc3o2)cc1)c1cc(-n2cnnc2)ccc1Cl,0
20,O=[n+]1c2c(n([O-])c3cc(F)c(N4CCCC4)cc31)CCC2,3
